Laboratory results published in PubChem BioAssay (NCI).
About 83,000 compounds went through this panel and 20% of them were active in at least one assay; those are over-represented in the sample as a whole.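 Plates (96-well) were seeded with cells, treated with compound at one concentration, and incubated for 48 hours before percent growth was determined.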 Activity calls are given as the source filed them. Rule for the calls: active = growth percent below 10; inactive = the rest.

Columns and labels:
Assay in all cases: NCI-60 one-dose screen, 48 h (100 = growth as untreated, 0 = no growth, -100 = all killed)
Settings in all cases: 10 µM unless noted
[1] = test system: NCI-H23 lung
[2] = test system: NCI-H226 lung
[3] = test system: NCI-H322M lung
[4] = test system: HOP-62 NSCLC
[5] = test system: NCI-H460 lung
[6] = test system: HOP-92 NSCLC
[7] = test system: NCI-H522 lung
[8] = test system: A549/ATCC NSCLC
[9] = test system: 786-0 renal
[10] = test system: DU-145 prostate
[11] = test system: K-562 leukemia
[12] = test system: MALME-3M melanoma
[13] = test system: MDA-MB-231 breast
[14] = test system: RXF 393 renal
[15] = test system: SF-268 CNS
[16] = test system: SF-295 CNS
[17] = test system: SF-539 CNS
[18] = test system: UACC-257 melanoma
[19] = test system: M14 melanoma

Measured: growth

Cl.Fc1c[c-]c(-c2ccccn2)c(F)c1.[Pt].c1ccc(P(c2ccccc2)C([PH+](c2ccccc2)c2ccccc2)[PH+](c2ccccc2)c2ccccc2)cc1
active: [1] 5.53% | [5] 7.55% | [6] -12.9% | [12] -12.9% | [13] -16% | [16] 5.14% | [17] 9.54% | [18] 6.42%
inactive: [2] 12.5% | [3] 20.8% | [4] 25.9% | [7] 12% | [8] 15.4% | [9] 22.5% | [10] 26.1% | [11] 13.6% | [14] 13.3% | [15] 26.4% | [19] 18.7%

COc1cc2ccccc2cc1C(=O)NC(=S)Nc1ccc(-c2nc3ccccc3[nH]2)cc1
inactive: [1] 72.9% | [2] 102% | [3] 90.9% | [4] 79.9% | [5] 69.1% | [6] 93.7% | [7] 89.6% | [8] 92.1% | [9] 38% | [10] 56.1% | [11] 75.6% | [12] 48% | [13] 52.9% | [14] 86.2% | [15] 62% | [16] 80.5% | [17] 14.7% | [18] 98% | [19] 79.3%

Nc1ccn(C2OC(F)(CO)C(O)C2F)c(=O)n1 (stereo not given)
inactive: [1] 10.3% | [2] 89.4% | [3] 71.1% | [4] 17.3% | [5] 12.7% | [6] 53.3% | [7] 32.8% | [8] 21.8% | [9] 10.9% | [10] 24.6% | [11] 69% | [12] 57.4% | [13] 93.4% | [14] 82.4% | [15] 47.1% | [16] 55.2% | [17] 46.9% | [18] 62.6%
active: [19] 1.59%

CCNCCNc1cc(-c2cccc(C(F)(F)F)c2)c(C#N)c2nc3ccccc3n12
active: [1] -57.6% | [2] -67.2% | [3] -63.1% | [4] -75.1% | [5] -70.4% | [6] -58.1% | [7] -71.3% | [8] -91.9% | [9] -88% | [10] -74.9% | [11] -65.8% | [12] -77.3% | [13] -66.2% | [14] -85.6% | [15] -73.8% | [16] -82.3% | [17] -88.7% | [18] -84.4% | [19] -89.3%

O=C1C(Cl)C(c2ccccc2Cl)N1n1cnnc1 (stereo not given)
inactive: [1] 101% | [2] 102% | [3] 93.5% | [4] 73.5% | [5] 101% | [6] 91.1% | [7] 92.9% | [8] 91.1% | [9] 97.1% | [10] 104% | [11] 102% | [12] 95.6% | [13] 94.8% | [14] 98.6% | [15] 102% | [16] 100% | [17] 85.3% | [18] 91.5% | [19] 93.1%

Cc1ccc2c(n1)C(=O)C(Oc1ccc(F)cc1)=CC2=O
inactive: [1] 94.9% | [2] 76.5% | [3] 101% | [4] 125% | [5] 101% | [6] 123% | [8] 99.4% | [9] 107% | [10] 114% | [11] 20% | [12] 93.9% | [13] 105% | [14] 107% | [15] 90.8% | [16] 101% | [17] 95.9% | [18] 95.5% | [19] 103%
active: [7] -43.9%

CN1CCN(C(=O)[C@@]2(C)CC[C@]3(C)CC[C@]4(C)C(=CC[C@@H]5[C@@]6(C)C/C(=C/c7ccncc7)C(=O)C(C)(C)[C@@H]6CC[C@]54C)[C@@H]3C2)CC1
inactive: [1] 59.3% | [2] 88.6% | [3] 79.7% | [4] 68.4% | [5] 24.4% | [6] 34.3% | [7] 69% | [8] 45.9% | [9] 58.4% | [10] 76.1% | [12] 42.3% | [13] 69.4% | [14] 46.3% | [15] 67.9% | [16] 63.6% | [17] 57.7% | [18] 40.8% | [19] 49.8%
active: [11] 7.71%

COc1ccc(N=c2nc3sc4cc(Cl)ccc4n3c(N)c2C#N)cc1
inactive: [1] 66.5% | [2] 24.4% | [3] 93.4% | [4] 102% | [5] 102% | [6] 88.4% | [7] 88.6% | [8] 62.4% | [9] 22.1% | [10] 105% | [11] 98.9% | [12] 77.4% | [13] 76.4% | [14] 52% | [15] 60.1% | [17] 103% | [18] 61.6% | [19] 70.6%
active: [16] -3.63%

O=C(Oc1ccc[nH]c1=O)c1cc([N+](=O)[O-])cc([N+](=O)[O-])c1
inactive: [1] 114% | [2] 104% | [3] 98.6% | [4] 97.2% | [5] 111% | [6] 146% | [7] 116% | [8] 77.3% | [9] 101% | [10] 123% | [11] 87.1% | [12] 156% | [13] 114% | [14] 83.3% | [15] 116% | [16] 113% | [17] 99.3% | [18] 19.7% | [19] 101%

N#Cc1c(N)n2c(nc1=Nc1ccc([N+](=O)[O-])cc1)sc1cc(Cl)ccc12
active: [16] -4.01%
inactive: [1] 79% | [2] 88.4% | [3] 96% | [4] 102% | [5] 86.9% | [6] 57.6% | [7] 77% | [8] 106% | [9] 109% | [10] 107% | [11] 74.4% | [12] 90.6% | [13] 74.5% | [14] 114% | [15] 95.4% | [17] 107% | [18] 109% | [19] 105%

CCCNCC(=O)Nc1ccc(C(=O)OC(C)(C)CC)cc1
inactive: [1] 102% | [2] 95% | [3] 97% | [4] 99.7% | [5] 104% | [6] 74.4% | [7] 66.6% | [8] 97.1% | [9] 90.8% | [10] 101% | [11] 101% | [12] 90.9% | [13] 102% | [14] 116% | [15] 99% | [16] 103% | [17] 108% | [18] 105% | [19] 96.8%

N#Cc1c(N)n2c(nc1=Nc1ccc(Cl)cc1)sc1cc(Cl)ccc12
active: [16] -2.32%
inactive: [1] 66.6% | [2] 36.7% | [3] 91% | [4] 96.9% | [5] 95.1% | [6] 76.6% | [7] 93% | [8] 75.4% | [9] 51.4% | [10] 97.7% | [11] 92.1% | [12] 85.4% | [13] 67.1% | [14] 65.1% | [15] 56.4% | [17] 103% | [18] 54.4% | [19] 62.2%

C=C1c2c(C)nn(-c3ccc(S(N)(=O)=O)cc3)c2N(C)C23CC1C1(C)c4c(C)nn(-c5ccc(S(N)(=O)=O)cc5)c4N(C)C(C)(CC12)C3 (stereo not given)
inactive: [1] 51.4% | [2] 40.7% | [3] 75.7% | [4] 48.2% | [5] 12.4% | [6] 50.1% | [7] 44% | [8] 17.6% | [9] 41.9% | [10] 43.6% | [11] 29.9% | [12] 61.6% | [13] 39.6% | [14] 33.3% | [15] 42.2% | [16] 30.1% | [17] 57.1% | [18] 49% | [19] 20.6%

CNC(=O)c1cc(Oc2ccc3nc(NC(=O)Nc4cc(C(F)(F)F)cc(C(F)(F)F)c4)sc3c2)ccn1
active: [1] -67.9% | [2] -13.7% | [3] -46.6% | [4] -70.5% | [5] -57.5% | [6] -54.6% | [7] -71.9% | [8] -71.4% | [9] -64% | [10] -39.6% | [11] -2.97% | [12] -57.5% | [13] -53.1% | [14] -24.5% | [15] -25.6% | [16] -81.9% | [17] -80% | [18] -50.8% | [19] -39%

COC(=O)/C(=C\c1ccc(OC)cc1)C(=O)N1c2ccccc2Sc2ccccc21
inactive: [1] 72.7% | [2] 75.1% | [3] 83% | [4] 64% | [5] 96.7% | [6] 38.7% | [8] 56.2% | [9] 70.5% | [10] 78.5% | [11] 11.1% | [12] 32.9% | [13] 54.2% | [14] 47.7% | [15] 54.6% | [16] 38.8% | [17] 42.1% | [18] 65.4% | [19] 23.3%
active: [7] 2.63%
